Compounds without any hit were thinned out: in the full panel of roughly 83,000, 20% have a hit.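 96-well plates, one dose, 48 hours. Percent growth reported; active if below 10.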 Unmarked numbers belong to inactive results. Calls of active or inactive are those of the source.
Tests used:
Test in all cases: NCI-60 one-dose screen, 48 h (100 = growth as untreated, 0 = no growth, -100 = all killed)
Details in all cases: 10 µM unless noted
[1] = system: T-47D breast
[2] = system: BT-549 breast
[3] = system: MDA-MB-435 melanoma
[4] = system: SW-620 colon
[5] = system: MCF7 breast
[6] = system: HCT-116 colon
[7] = system: HCC-2998 colon
[8] = system: KM12 colon

SMILES | growth [1] | growth [2] | growth [3] | growth [4] | growth [5] | growth [6] | growth [7] | growth [8]
CCSc1ccc([C@@H]2[C@@H](O)C(=O)N2c2cc(OC)c(OC)c(OC)c2)cc1 | 76.6% | 9.68% (active) | -32.4% (active) | 22.3% | 20.1% | 2.13% (active) | 29.6% | 11.3%
CC(=O)c1c(O)c(C)c(O)c2c1OC1=CC(=O)/C(=C(/C)N)C(=O)C12C (centres undefined) | 74.9% | 89.3% | 103% | 99.4% | 85.4% | 63.4% | 103% | 88%
CC(COC(=O)c1ccccc1)N1CC2CCC(C1)O2 (centres undefined) | 103% | 105% | 98.1% | 97.6% | 102% | 106% | 110% | 109%
CC(=O)N1N=C(c2ccc(C)cc2)CC1c1cn(-c2ccccc2)nc1-c1cccc(Nc2ccnc3cc(Cl)ccc23)c1 (centres undefined) | 23.4% | 87.3% | 13.8% | 27.2% | 24.8% | 6.87% (active) | 102% | 72.5%
NC(=Nc1ccccc1)SCCCSC(N)=Nc1ccccc1 | 70.1% | 92.9% | 89.8% | 95.4% | 90.9% | 90.5% | 99.2% | 94.7%
COc1ccc(C(=O)C(C#N)c2cc(OC)c(OC)c(OC)c2)cc1 (centres undefined) | 98.3% | 98.3% | 101% | 107% | 99.6% | 97.5% | 100% | 115%
COc1ccc(Nc2ncccc2C(=O)NCc2cn(Cc3cc(OC)cc(OC)c3)nn2)cc1 | 93.6% | 98.4% | 106% | 105% | 104% | 94.8% | 103% | 102%
Clc1ccc(Nc2ncnc3c2sc2ncccc23)c(Cl)c1 | 36.7% | 44.6% | 36.3% | 47.9% | 18.4% | 27.6% | 59.6% | 50.8%
CC1C2CCC(C2)C1COCCOCCO (centres undefined) | 98.7% | 104% | 110% | 101% | 105% | 108% | 105% | 110%
Cc1ccc2nc(CN(CCN(Cc3nc4ccc(C)cc4[nH]3)Cc3nc4ccc(C)cc4[nH]3)Cc3nc4ccc(C)cc4[nH]3)[nH]c2c1 | -93% (active) | -98.2% (active) | -92.6% (active) | -85.9% (active) | -95% (active) | -96.3% (active) | -65% (active) | -95.9% (active)
O=C(Nc1cnc(C(F)(F)F)cn1)c1cc(Cl)ccc1O | -13.2% (active) | -21.3% (active) | 5.89% (active) | 10.9% | 6.48% (active) | 1.13% (active) | 14.6% | 3.91% (active)
COc1ccc(/C=C/C(=O)c2ccc(NC(=O)CSc3nnc(-c4ccc(OC)cc4)n3-c3ccccc3)cc2)cc1 | 92.9% | 99.7% | 98.3% | 102% | 77.1% | 4.27% (active) | 104% | 102%
COc1ccc(C2=NN(C=O)C(c3ccc(OS(=O)(=O)c4ccc(C)cc4)c(OC)c3)C2)cc1 (centres undefined) | 40.3% | 46.4% | 14.1% | 48.3% | 40.2% | 45.8% | 74.1% | 54.5%
Cc1cc(C)c(C#N)c(SCC(=O)c2sc3c(C#N)c(C)cc(C)[n+]3c2[O-])n1 | 38.1% | 30.4% | -59.2% (active) | 20.3% | 13.4% | 16.8% | 15.8% | 16.4%
O=C(CSc1ccc(Cl)cc1)Nc1ccc(-c2nc3ccccc3s2)c(Cl)c1 | 34.4% | 95.2% | 77.9% | 65.9% | 47.7% | 19.7% | 81.1% | 23%
CCCCCCCCCCCCCCCCS(=O)(=O)Nc1cc(C(=O)NN)cc(C(=O)NN)c1 | 42% | 61.5% | 89.9% | 96% | 72.1% | 71.3% | 48.2% | 73%
CNC(=O)c1cc(Oc2ccc(NC(=O)c3[nH]c(SC)nc3-c3ccc(F)cc3)cc2)ccn1 | 37% | 85.3% | 21.2% | 90.3% | 66.4% | 62.9% | 96.9% | 19.4%
N#Cc1c(N)c(C(=O)c2ccc3c(c2)OCCO3)n2c1CCCC2 | 29.2% | 52.9% | -48.8% (active) | 19.3% | 18.1% | 18.6% | 59.6% | 24.1%
Cc1ccc(NC(=O)c2[nH]c(SCCN(C)C)nc2-c2ccc(F)cc2)cc1C#Cc1cnc2cccnn12 | 84.2% | 94.8% | 25.7% | 0.0547% (active) | 23.1% | -64.3% (active) | 96.3% | -6.46% (active)
Cc1ccc(NC(=O)c2nc(S(C)=O)oc2-c2ccc(F)cc2)cc1Nc1nccc(-c2cccnc2)n1 (centres undefined) | 40% | 26.9% | 82.5% | 8.58% (active) | 50.7% | -53.3% (active) | 97.5% | 50.1%
Cc1ccc(C2CC(c3cccs3)=NN2c2ccc(S(N)(=O)=O)cc2)s1 (centres undefined) | 71.5% | 102% | 80.8% | 97.8% | 77.3% | 79.2% | 103% | 93.2%
COC(=O)CNS(=O)(=O)c1ccc2c(c1)Cc1cc(S(=O)(=O)NCC(=O)OC)ccc1-2 | 99.5% | 100% | 103% | 102% | 95.5% | 109% | 111% | 109%
c1ccc(C(CC2=NCCCN2)c2ccccc2)cc1 | 101% | 95.1% | 94% | 100% | 94.1% | 97.3% | 102% | 99.7%
CC(=O)OC1Oc2cc(C)c(C)cc2-c2oc(=O)c(-c3ccc(F)cc3)cc21 (centres undefined) | 52.5% | 89.3% | -7.18% (active) | 26.7% | 38.3% | 32.2% | 56.7% | 23.7%
Nc1cc2nc3ccccc3oc-2cc1=O | 69.9% | -47.1% (active) | -88% (active) | 11.6% | 9.47% (active) | 45.1% | 79.4% | 32.4%
Cc1ccc(NC(=O)c2[nH]c(SCCN(C)C)nc2-c2ccc(F)cc2)cc1Nc1ccc2ncn(C)c(=O)c2c1 | 76.8% | 85.2% | 44.6% | 51.8% | 70% | 21% | 49.9% | 49.6%
CCN(CC)CCNc1c(C)cc(CO)c(Cl)c1C | 112% | 104% | 106% | 105% | 75% | 104% | 107% | 113%
CCN(CC)CCCC(C)Nc1cnc(C(=O)Nc2ccc(Cl)c3cccnc23)cn1 (centres undefined) | -49.3% (active) | 80.1% | -57.8% (active) | 0.619% (active) | -2.14% (active) | -52.4% (active) | 32.6% | 30.3%
